# “And” between values parts separate entries of the source, which are not always exact repeats. Equal entries are not always repeated. Records with an inconclusive call do not appear. A call without a number means that no potency is given here. Where a structure was tested more than once in an assay, its records may differ in their call. The source made the active and inactive calls. The call rests on the fitted dose curve; in most records, active means well fitted inhibition curve with a large enough effect; inconclusive means small, poorly fitted or top-dose-only effect; inactive means flat fitted curve, though single readings scatter.
# Experiment: P-glycoprotein substrates identified in KB-8-5-11 adenocarcinoma cell line, qHTS therapeutic library screen (AID 1346987); further: nearly all actives have a fitted effect of over 65% in size
# Conditions: KB-8-5-11 (P-gp overexpressing) viability, CellTiter-Glo, 72 h; series mostly up to 44.5 µM
# Procedure, shortened: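 KB-8-5-11, a colchicine-selected P-gp-overexpressing KB-3-1 subline, was grown without colchicine for the assay. Cells were seeded at 500 cells/well, dosed in concentration-response and incubated 72 h at 37 degree C, 5% CO2. Viability was read by CellTiter-Glo luminescence.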
# Potency means the concentration at half of the fitted maximal effect.
row,Structure (SMILES),Potency
1,CCOC(=O)[C@H](CCc1ccccc1)N[C@H]1CCc2ccccc2N(CC(=O)O)C1=O,inactive and 23.5 µM (active)
2,Cc1ncc([N+](=O)[O-])n1CCO,inactive
3,CC(C)C1CCC(C(=O)N[C@H](Cc2ccccc2)C(=O)O)CC1 (some centres not stated),inactive
4,Cn1nnc2c(C(N)=O)ncn2c1=O,inactive
5,CN1CCCC(n2nc(Cc3ccc(Cl)cc3)c3ccccc3c2=O)CC1 (configuration not stated),inactive
6,N[C@@H](C(=O)N[C@@H]1C(=O)N2C(C(=O)O)=C(Cl)CS[C@H]12)c1ccccc1,inactive
7,CO[C@@]12[C@H](COC(N)=O)C3=C(C(=O)C(C)=C(N)C3=O)N1C[C@@H]1N[C@@H]12,inactive and 16.6 µM (active)
8,OC(Cn1cncn1)(Cn1cncn1)c1ccc(F)cc1F,inactive
9,C[C@@H](NCCCc1cccc(C(F)(F)F)c1)c1cccc2ccccc12,inactive and 20.6 µM (active)
10,O=C(O)c1cccnc1,inactive
11,O=c1cc(O)c(Cl)c[nH]1,inactive
12,CCn1cc(C(=O)O)c(=O)c2cc(F)c(N3CCN(C)CC3)cc21,inactive
13,NC(=O)N1c2ccccc2CC(=O)c2ccccc21,inactive
14,CC(N)C12CC3CC(CC(C3)C1)C2 (configuration not stated),inactive
15,CN(CCOc1ccc(CC2SC(=O)NC2=O)cc1)c1ccccn1 (configuration not stated),inactive
16,Cc1cccc(Nc2ccncc2S(=O)(=O)NC(=O)NC(C)C)c1,inactive
17,C#CCN[C@@H]1CCc2ccccc21,inactive
18,CCOC(=O)c1ccc(C#Cc2ccc3c(c2)C(C)(C)CCS3)nc1,inactive
19,CC(C)(C)C(=O)OCOP(=O)(COCCn1cnc2c(N)ncnc21)OCOC(=O)C(C)(C)C,inactive

row,Structure (SMILES),Potency
1,C[C@@H]1CN(c2c(F)c(N)c3c(=O)c(C(=O)O)cn(C4CC4)c3c2F)C[C@H](C)N1,inactive
2,COc1ccc(C(=O)CC(=O)c2ccc(C(C)(C)C)cc2)cc1,inactive
3,CCOC(=O)c1ccc(OC(=O)CCCCCN=C(N)N)cc1,inactive
4,CNCC[C@H](Oc1cccc2ccccc12)c1cccs1,inactive
5,CN(C)CCc1c[nH]c2ccc(CS(=O)(=O)N3CCCC3)cc12,inactive
6,NC(N)=NC(N)=NCCc1ccccc1,inactive
7,CCC(C)(C)c1ccc(CC(C)CN2C[C@@H](C)O[C@@H](C)C2)cc1 (some centres not stated),inactive
8,O=S(=O)(O)CCS,inactive
9,CC(=O)[C@H]1CC[C@H]2[C@@H]3CC=C4C[C@@H](O)CC[C@]4(C)[C@H]3CC[C@]12C,inactive
10,COC(=O)Nc1nc2ccc(Sc3ccccc3)cc2[nH]1,495 nM (active) and 1.18 µM (active)
11,CC(C)(Sc1cc(C(C)(C)C)c(O)c(C(C)(C)C)c1)Sc1cc(C(C)(C)C)c(O)c(C(C)(C)C)c1,inactive
12,CN(Cc1cc(Br)cc(Br)c1N)C1CCCCC1,inactive
13,CCN(CC)CC#CCOC(=O)C(O)(c1ccccc1)C1CCCCC1 (configuration not stated),inactive
14,O=c1oc2c(O)c(O)cc3c(=O)oc4c(O)c(O)cc1c4c23,inactive
15,COc1ncnc(NS(=O)(=O)c2ccc(N)cc2)c1OC,inactive
16,N=C(N)c1ccc(OCCCCCOc2ccc(C(=N)N)cc2)cc1,inactive
17,CCN(C)C(=O)Oc1cccc([C@H](C)N(C)C)c1,inactive
18,CC[C@H](NC(C)C)[C@H](O)c1ccc(O)c2[nH]c(=O)ccc12,inactive
